# Values without a mark were called inactive. The source made the active and inactive calls.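 How the source made its calls, unless noted: active means mean inhibition above 46.5%, the solvent-only control mean plus 3 SD; inactive means the rest.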
# Key:
# [1] = system: transactivating tegument protein VP16 (Human herpesvirus 1); experiment: VP16 transactivation reporter inhibitors, counter-screen for SRC2 inhibitor project, cell-based, luminescence, single concentration (AID 652007; in the data active means inhibition above about 36%); conditions: cell-based VP16 transactivation luciferase reporter, at 8.9 µM, active compounds read high
# [2] = biological target: Nuclear receptor coactivator 2 (Homo sapiens) (UniProt Q15596); experiment: SRC2 coactivator transcriptional activity inhibitors, confirmation, cell-based, luminescence, HEK293, triplicate (AID 652008); conditions: HEK293 GAL4-SRC2 luciferase reporter, at 8.9 µM, active compounds read high;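 further: 0% = DMSO-treated cells and 100% = Gossypol at 36 µM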
# Chain of Nuclear receptor coactivator 2 (Homo sapiens) (Q15596 whole entry, looked up, the tested form may be a part): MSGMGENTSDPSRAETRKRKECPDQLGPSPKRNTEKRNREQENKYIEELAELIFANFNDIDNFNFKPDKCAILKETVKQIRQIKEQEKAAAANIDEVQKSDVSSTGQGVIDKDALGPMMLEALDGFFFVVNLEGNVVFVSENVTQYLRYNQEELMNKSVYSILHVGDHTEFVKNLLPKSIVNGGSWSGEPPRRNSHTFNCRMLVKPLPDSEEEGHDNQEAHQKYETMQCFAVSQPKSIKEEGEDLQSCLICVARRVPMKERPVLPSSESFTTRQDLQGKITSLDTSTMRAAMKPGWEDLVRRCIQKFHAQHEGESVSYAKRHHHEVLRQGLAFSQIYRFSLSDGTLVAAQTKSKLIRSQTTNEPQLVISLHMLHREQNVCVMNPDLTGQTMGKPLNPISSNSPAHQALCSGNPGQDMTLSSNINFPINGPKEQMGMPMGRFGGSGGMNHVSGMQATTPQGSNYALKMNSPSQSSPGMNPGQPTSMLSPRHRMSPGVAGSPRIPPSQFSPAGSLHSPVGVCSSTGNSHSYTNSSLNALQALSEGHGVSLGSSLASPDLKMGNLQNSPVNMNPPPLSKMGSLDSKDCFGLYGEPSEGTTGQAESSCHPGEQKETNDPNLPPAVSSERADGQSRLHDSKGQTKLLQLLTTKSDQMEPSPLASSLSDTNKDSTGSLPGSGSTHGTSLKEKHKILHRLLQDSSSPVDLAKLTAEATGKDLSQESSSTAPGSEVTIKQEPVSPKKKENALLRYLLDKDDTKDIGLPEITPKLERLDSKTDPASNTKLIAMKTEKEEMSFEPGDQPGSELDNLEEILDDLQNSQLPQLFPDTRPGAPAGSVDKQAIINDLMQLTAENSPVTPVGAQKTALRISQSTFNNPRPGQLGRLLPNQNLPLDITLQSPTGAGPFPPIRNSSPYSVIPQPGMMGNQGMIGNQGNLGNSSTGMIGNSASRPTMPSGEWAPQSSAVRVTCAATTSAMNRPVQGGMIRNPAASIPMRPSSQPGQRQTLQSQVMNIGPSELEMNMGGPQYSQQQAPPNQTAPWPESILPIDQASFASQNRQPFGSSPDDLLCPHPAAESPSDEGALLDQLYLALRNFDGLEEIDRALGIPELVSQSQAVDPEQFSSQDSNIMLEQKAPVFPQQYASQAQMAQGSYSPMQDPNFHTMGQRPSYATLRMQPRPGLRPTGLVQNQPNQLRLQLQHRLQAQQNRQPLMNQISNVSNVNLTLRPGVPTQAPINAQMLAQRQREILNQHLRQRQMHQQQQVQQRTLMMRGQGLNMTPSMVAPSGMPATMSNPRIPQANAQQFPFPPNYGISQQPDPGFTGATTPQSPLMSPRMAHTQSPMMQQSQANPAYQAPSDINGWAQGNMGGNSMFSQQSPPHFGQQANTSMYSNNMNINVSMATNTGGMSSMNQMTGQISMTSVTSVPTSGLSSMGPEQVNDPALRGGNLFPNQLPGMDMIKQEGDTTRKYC
Compound,inhibition [1],inhibition [2]
CCn1nc(NC(=O)C(C)C)c2cc3cccc(C)c3nc21,3.87%,15.9%
O=C(c1ccco1)N1CCN(C(=O)N2c3ccccc3Sc3ccccc32)CC1,6.34%,14.1%
COc1ccc(C(=O)OCC(=O)Nc2ccc3c(c2)OCCO3)c(OC)c1,6.79%,-39%
COC(=O)c1cnn(-c2ccc(Cl)cc2)c1/C=N/NC(N)=S,22%,34.7%
CCSc1ccccc1C(=O)N1CCN(c2ccc([N+](=O)[O-])cc2)CC1,0.48%,15.7%
CCC(=O)Nc1ccc(NC(=O)c2oc3ccccc3c2C)cc1,-12.3%,38.1%
COc1ccc(CN2C[C@H](COCc3ccccc3)Oc3cccc(N4CCCC4)c3S2(=O)=O)cc1,-11%,-6.23%
Cc1cccc(C(=O)O/N=C(\N)c2ccccn2)c1,-73.6%,-81.6%
O=C(N/N=C/c1ccc(O)cc1)c1[nH]c2ccc(Br)cc2c1-c1ccccc1,-15.2%,-7.94%
Cc1c(Cl)sn(-c2ccc(Cl)cc2)c1=O,76.3% (active),93.4% (active)
CC(C)(C)c1ccc(-c2n[nH]c(=S)n2C2CCCC2)cc1,1.72%,3.48%
COc1cc(Cn2c3ccc(NC(=O)CC(C)c4ccccc4)cc3c(=O)n2C)ccc1F (stereo not given),-0.16%,2.27%
CC(C)(C)c1ccc(SCCc2ccncc2)cc1,-28.2%,-4.99%
O=c1c(Br)ccc(Br)cc1Br,97.7% (active),99.4% (active)
CC(C)Cc1nnc(NC(=O)CCC(=O)N2CCN(Cc3ccccc3)CC2)s1,8.01%,17.4%
Cc1ccc(O)c(/C=N/NC(=O)Cc2ccc(Cl)cc2)c1,-11.1%,-13.9%
CC(OC(=O)C1CCCCC1)C(=O)Nc1cccc([N+](=O)[O-])c1 (stereo not given),-0.78%,9.77%
CC(C)(C)c1nn(-c2ccccc2)c2[nH]c(=O)c(CNc3ccc4c(c3)OCCO4)cc12,-7.89%,3.22%
COc1ccc(C(NC(=O)C2CCN(CCCOc3ccccc3)CC2)c2cccs2)cc1 (stereo not given),-8.07%,3.49%
N#CC1CCCc2c1[nH]c1ccc([N+](=O)[O-])cc21 (stereo not given),-27%,-16.7%
CC(C)(C)c1ccc(OCCC(=O)OCC(=O)NC2CC2)cc1,23.8%,2.38%
CC1CCCc2sc3ncn(N)c(=N)c3c21 (stereo not given),-0.69%,1.19%
CN(c1ccccc1)S(=O)(=O)c1ccc(Cl)c(C(=O)Nc2ccncc2)c1,0.61%,29.7%
Cc1ccc2nc(-c3ccc4c(c3)OCCO4)cn2c1,58.9% (active),88.3% (active)
CCOC(=O)C1=CCN(S(=O)(=O)c2cccc(Cl)c2)C1c1ccc(Cl)c(Cl)c1 (stereo not given),-7.88%,7.77%

Compound,inhibition [1],inhibition [2]
O=C(NC(c1ccc(F)cc1)c1ccc2ccccc2n1)C1CCN(CCOc2ccc(F)cc2)CC1 (stereo not given),-1.57%,-16.5%
COc1cc(/C=C2\COC/C(=C\c3cc(OC)c(OC)c(OC)c3)C2=O)cc(OC)c1OC,96.8% (active),97.7% (active)
N#CC1C=Cc2c(ccc3ccccc23)N1C(=O)c1ccccc1 (stereo not given),-39.9%,56.4% (active)
O=C(c1ccc(Cl)cc1)C(CN1CCCC1)c1ccccc1 (stereo not given),26.1%,53.9% (active)
CCOC(=O)C1CCCN(C(=O)c2ccc3c(c2)N(C)C(=O)/C(=C/c2ccccc2Cl)S3)C1 (stereo not given),-1.52%,23.8%
O=C(NCc1cccnc1)c1cc(Sc2ccc(F)cc2F)nc2ccccc12,3%,16.4%
O=C(NCCCN1CCOCC1)c1cc(-c2ccc(Br)cc2)on1,-7.7%,13.1%
O=[N+]([O-])c1cccc(NC(=S)Nc2nc(-c3ccc(Cl)cc3Cl)cs2)c1,-15.8%,9.75%
O=C(CNC(=O)c1ccc2c(c1)OCO2)Nc1cccc(Br)c1,-13.8%,-16.3%
CCN1CCCc2cc(CN(CCN3CCOCC3)C(=S)Nc3ccccc3OC)ccc21,-14.1%,-10.6%
CC(C)Oc1ccc(S(=O)(=O)N2CCCCC2)cc1NC(=O)C1CCCC1,11.3%,2.87%
Cc1ccc(NC(=O)C2CCN(C(=O)c3ccccc3C)CC2)nc1,-5.97%,-11.5%
CC(C)(C)c1ccc(NC(=O)COc2ccc(-n3ccnc3)cc2)cc1,10.3%,61.8% (active)
CCCSc1nnc(Sc2nnnn2-c2ccccc2)s1,7.33%,16.8%
Nc1nc(CCl)nc(Nc2ccccc2)n1,-25.1%,8.83%
Cn1nnnc1Sc1ncnc2scc(-c3ccc(C(F)(F)F)cc3)c12,35.2%,44.4%
CC1=C(C(=O)N2CCOCC2)CC(CC(=O)NCCCCc2ccccc2)C(=O)N1Cc1ccc(C(C)(C)C)cc1 (stereo not given),12.6%,2.06%
CN(C)c1ccc(/C=C2\SC(=O)N(CCc3nnc(N)s3)C2=O)cc1,-23.4%,27.1%
COc1ccc(C(=O)NCCNc2nc3cc(C)cc(C)c3cc2C#N)c(OC)c1,3.31%,86.2% (active)
CCOC(=O)C1CCN(C(=O)CCc2c(C)nc3cc(-c4ccccc4)nn3c2C)CC1,-24.4%,48.5% (active)
COc1cc(F)ccc1-c1csc(C(O)c2ccc(F)c(F)c2)n1 (stereo not given),-3.93%,10.6%
CCC(C)[C@H](NC(=O)C1CC(=O)N(c2ccc(OC)cc2)C1)C(=O)N1CCCCC1 (stereo not given in full),6.37%,10.3%
Cc1c(C)n(Cc2ccccc2)c2ncnc(Cl)c12,19.1%,39.9%
CCc1ccc(-c2nc(CS(=O)CC(=O)NCc3ccccc3)c(C)o2)cc1 (stereo not given),-8.7%,51.9% (active)
Cc1cc(C(=O)COc2cccnc2[N+](=O)[O-])c(C)n1-c1ccccc1F,-54.6%,62.7% (active)

# From PubChem BioAssay
